Data on 103 compounds can be found in PubChem BioAssay AID686979 (National Center for Advancing Translational Sciences (NCATS), 2013).

SMILES strings stand for the structures. Screen size: about 420,000 compounds; about 50,000 (12%) were called active. Entries that show only a call come without a potency. Inconclusive results (about 26%) are left out. Many of the other results were omitted from the sample, so actives are more common in it than they were. Values without a mark were called inactive. Calls follow the shape of the dose curve; as a rule, active = well fitted inhibition curve with a large enough effect; inconclusive = small, poorly fitted or top-dose-only effect; inactive = flat fitted curve, though single readings scatter.
Potency is read from the fitted curve at half-maximal effect.

A short description of this assay: qHTS for Inhibitors of human tyrosyl-DNA phosphodiesterase 1 (TDP1): qHTS in cells in presence of CPT. Also: nearly all actives have a fitted effect of over 55% in size. To be noted: chicken DT40 Tdp1-/-;hTDP1 cells + 20 nM CPT, ATP luminescence, 48 h; series mostly up to 46.2 µM. The method in brief:
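Chicken DT40 Tdp1-/- cells complemented with human TDP1, 400 cells/well, exposed to compounds plus 20 nM camptothecin for at least 48 h at 37 C; viability read as ATP content by CellTiter-Glo luminescence.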
With `O=C(c1cnccn1)N1CCN(S(=O)(=O)c2cccc(Cl)c2)CC1`, the Potency result is “inactive”. On the same count and under the same terms, then `Cc1cc(C)cc(CN2CCc3nnc(C(NS(C)(=O)=O)C(C)C)n3CC2)c1` (stereo not drawn), with “inactive”; and `O=C1CCC(CCC(=O)N2CCCC(C(=O)c3ccc(Cl)cc3)C2)=NN1` (stereo not drawn), with “inactive”. Still for that read-out and setting: to `COc1cccc(CC(=O)Nc2ccc(-c3csc(C)n3)cc2)c1` belongs “inactive”; to `O=c1cc(CCl)nc2scc(-c3ccccc3)n12`, 14.6 µM (active); to `c1csc(-c2nnc(COc3ncnc4sccc34)o2)c1`, “inactive”. `CCOc1ccc(NC(=O)c2c(NC(=O)Cc3ccccc3)sc3c2CCC(C)C3)cc1` (stereo not drawn): the Potency is 16.4 µM (active). The same measure, in the same setting: to `COc1ccc(OCC(=O)Nc2ccc(NC(=O)c3ccco3)c(C)c2)cc1` belongs “inactive”. The same measure, in the same setting: then `COc1ccc(OC)c(/C(C)=N\NC(=O)c2cc3cc(Cl)ccc3n2C)c1`, with 5.8 µM (active); and `CSc1ncnc2c1ncn2CCCNCc1ccco1`, with “inactive”; and `CCC1OC(C2CC2)CC2=C1C(=O)OC(C)(C)O2` (stereo not drawn), with “inactive”.

As for `Cc1ccc(S(=O)(=O)N(CC(O)CN2C(=O)NC(C)(C)C2=O)c2cccc([N+](=O)[O-])c2)cc1` (stereo not drawn), the Potency result was “inactive”.

On to `O=C(CN1C(=O)COc2ccc(Cl)cc21)N1CCOCC1`, for which the Potency result was “inactive”. Same read-out and setting: then `CCOC(=O)c1ccc(-n2c(CCC(=O)O)ccc2-c2ccccc2)cc1`, with “inactive”; and `CN(C)S(=O)(=O)c1cccc(NC(=O)COC(=O)C2(c3ccccc3F)CCCC2)c1`, with 18.4 µM (active); and `O=C(NCCc1nnc2ccc(SCC(=O)N3CCOCC3)nn12)c1ccccc1`, with “inactive”. Turning to `CCOc1ccccc1NC(=O)CN1CCN(S(=O)(=O)c2ccc(Br)cc2)CC1`, the Potency entry was “inactive”. Regarding `C#CCOCCOCCOCCNc1nc(N2CCN(C(=O)CCCCCCCCCCNC(=O)[C@H](CCCCN)n3cc(C)nn3)CC2)nc(N2CCN(C(=O)CCCCCCCCCCNC(=O)[C@H](CO)n3cc(CCCSC)nn3)CC2)n1`, the Potency was 14.6 µM (active).

Take `CCc1nn(CCCC(=O)NCc2ccccc2OC)c(=O)c2cc3occc3n12`: the Potency entry was “inactive”. As to `Cc1cc(C)c2nc(N3CCC(C(=O)NCCN4CCOCC4)CC3)sc2c1`, the Potency entry is “inactive”. Still for that read-out and setting: then `COc1cc2c(cc1CNC[C@H]1O[C@@H](n3cnc(C(N)=O)n3)[C@H](O)[C@@H]1O)OCO2`, with “inactive”; and `O=C(NN=Cc1ccc([N+](=O)[O-])cc1)C1CC1`, with “inactive”. The same measure, in the same setting: then `CC(C)COc1ccc(C(=O)NNC(=O)CCC(=O)c2cccs2)cc1`, with “inactive”. For the compound `CCOC(=O)c1c(NC(=O)c2cc(-c3ccc(Cl)cc3)on2)sc2c1CCCC2`, the Potency entry was “inactive”.

Regarding `CC1(C)CC(=O)C2=C(C1)Nc1cc(C(=O)c3ccccc3)ccc1NC2c1ccccn1` (stereo not drawn), the Potency result was “inactive”. On the same count and under the same terms, to `COc1cc(SC)ccc1C(=O)Nc1nc(C)cs1` belongs 20.6 µM (active); to `O=C(O)CSCC(=O)Nc1ccc(C(F)(F)F)cc1`, “inactive”; to `Cc1nn(Cc2ccccc2)c(C)c1NS(=O)(=O)c1ccccc1`, “inactive”. Consider `CCOC(=O)c1c(/N=C/c2cc(C)ccc2O)sc2c1CCC2`, for which the Potency entry was “inactive”. Same read-out and setting: then `O=C(NC1CCCC1)C1CC(=O)N(c2ccc(F)cc2)C1` (stereo not drawn), with “inactive”; and `O=C(O)c1ccc(S(=O)(=O)c2ccccc2)s1`, with “inactive”; and `CNC(=S)NNC(=O)c1sccc1OCc1ccccc1`, with “inactive”.

Take `CCCCc1ccc(S(=O)(=O)NC(=O)C2(C)CCN2C(=O)c2ccccc2)cc1` (stereo not drawn): the Potency entry is “inactive”. Same read-out and setting: to `COc1ccc(-c2cc(C(F)(F)F)nc(NCc3cccnc3)n2)cc1` belongs “inactive”; to `COc1ccc(-c2cc(C(=O)NCCCN3CCCC3=O)c3ccccc3n2)cc1OC`, “inactive”; to `CCC(CC)C(=O)N1CCN(c2cccc(C)c2C)CC1`, 14.6 µM (active). On the same count and under the same terms, to `COc1cc2[nH]c(=S)n(Cc3ccc(F)cc3)c(=O)c2cc1OC` belongs “inactive”. Turning to `COc1ccc(-c2noc(COc3ccc(Cl)c(C)c3)n2)cc1`, the Potency result is “inactive”. Take `Cc1ccccc1OCC(=O)Nc1ccc(N2CCN(C(=O)C(C)C)CC2)c(Cl)c1`: the Potency was 13 µM (active). Same read-out and setting: to `O=C(NCc1ccccc1)c1cc(-c2cccc(Cl)c2)on1` belongs “inactive”; to `COc1cc(C)ccc1OCC(=O)OCC(=O)c1ccc[nH]1`, “inactive”; to `CCCCN(CC)CCCNC(=O)CS(=O)(=O)Cc1nc(-c2cccc(OC)c2)oc1C`, “inactive”. Consider `O=C(C1COc2ccccc2O1)N(Cc1cccnc1)c1nc2c(F)cc(F)cc2s1` (stereo not drawn), for which the Potency result was “inactive”.

As for `CCCN1CCN(CCCNC(=O)c2cnn(-c3ccc(C)cc3)c2-n2cccc2)CC1`, the Potency result is “inactive”. Regarding `CCCS(=O)(=O)NCc1c(C)ncc2c1CCN(C(=O)c1ccc(F)c(F)c1)C2`, the activity change, negative = growth inhibition was -3.77% [at 9.04 µM].

In the case of `Cc1csc(=O)n1CCC(=O)OCC(=O)Nc1ccc(N2CCOCC2)cc1`, the Potency result is “inactive”.

In the case of `CN(c1ccccc1)S(=O)(=O)c1ccc2[nH]c(=O)[nH]c2c1`, the Potency result was “inactive”. The same measure, in the same setting: then `CCOc1ccc(NC(=O)CN(C)C(=O)Cn2c(=O)cnc3ccccc32)cc1OCC`, with “inactive”; and `CCn1c(SCC(=O)NNC(=O)c2ccc(OC)cc2)nnc1C(C)C`, with “inactive”. Consider `Cc1ccc(Nc2ccc(C(N)=O)cc2[N+](=O)[O-])cc1`, for which the Potency entry was “inactive”. With `COc1ccc(CCNc2nc(-c3ccc(Cl)cc3)cc(C(F)(F)F)n2)cc1OC`, the Potency was 23.1 µM (active). With `O=C(COC(=O)c1cccs1)Nc1ccccc1Cl`, the Potency entry was “inactive”. Take `C=CCn1c(=O)n(C)c2c(=O)n(C)c(=O)n(C)c21`: the Potency entry was “inactive”. The same measure, in the same setting: then `COc1ccc(C(=O)COC(=O)CN2C(=O)C3CC=CCC3C2=O)c(OC)c1` (stereo not drawn), with “inactive”; and `O=C(CSc1nnnn1C1CCCC1)N1CCCCC1`, with “inactive”; and `COc1cc(N2C(=O)c3ccccc3C2=O)c(Cl)cc1C(=O)OCC(=O)N1CCOCC1`, with “inactive”.

Consider `Cc1ccc(Cl)cc1N1CCN(C(=O)c2cccn3c(=O)c4cc(Cl)ccc4nc23)CC1`, for which the Potency entry is “inactive”. Same read-out and setting: to `CC(=O)OCC(=O)C1(O)CCC2C3CC(C)C4=CC(=O)CCC4(C)C3C(O)CC21C` (stereo not drawn) belongs “inactive”.

For `COC(=O)C(NS(=O)(=O)c1ccc(F)cc1)c1ccccc1` (stereo not drawn), the Potency result was “inactive”. Turning to `COc1ccc2nc(N3C(=O)C(O)=C(C(=O)c4ccco4)C3c3ccco3)sc2c1` (stereo not drawn), the Potency result is “inactive”.

As to `COc1cc(C(=O)NCC(c2ccc(Cl)cc2)N2CCOCC2)cc(OC)c1OC` (stereo not drawn), the Potency is 16.4 µM (active). For `COc1ccccc1CCC(=O)NNC(=O)c1ccncc1`, the Potency entry was “inactive”.

As to `CC(C)(C)c1ccc(NC(=O)COC(=O)CCc2nc3ccccc3c(=O)[nH]2)cc1`, the Potency entry is “inactive”. Still for that read-out and setting: then `CCOc1ccc(C(C)C)cc1S(=O)(=O)n1nc(C)cc1C`, with 16.4 µM (active); and `COc1ccc(NC(=S)N2CCC(NC(=O)c3cccc(F)c3)CC2)cc1`, with “inactive”. The same measure, in the same setting: to `CC(C)C[C@H](NC(=O)N1CC(=O)Nc2ccccc21)C(=O)N[C@H](Cc1ccccc1)C(=O)O` belongs “inactive”.

On to `Cc1ccc2nc3n(c(=O)c2c1)CCC3`, for which the Potency entry was “inactive”.

As for `COc1ccccc1OCC(=O)OCc1cc(-c2ccco2)on1`, the Potency entry was “inactive”.

`Cc1ccc(/C=N/NC(=S)Nc2cccc(S(=O)(=O)N(C)C)c2)o1`: the Potency is 4.61 µM (active).

As to `C[C@@H]1CN([C@@H](C)CO)S(=O)(=O)c2ccc(C#Cc3cccc(F)c3)cc2O[C@H]1CN(C)S(=O)(=O)c1cn(C)cn1`, the Potency was 18.4 µM (active). Still for that read-out and setting: then `COCCN(C(=O)COC(=O)Cc1cccc(OC)c1)c1c(N)n(Cc2ccccc2)c(=O)[nH]c1=O`, with “inactive”; and `CC[C@]12c3[nH]c4cc(CCC(=O)N(C)C)ccc4c3CCN1C(=O)[C@@H](CC(=O)NCCCn1ccnc1)C[C@@H]2C(=O)N1CCN(C(=O)C2CC2)CC1`, with “inactive”.

Turning to `CCOc1cccc(C(=O)Nc2cnn(Cc3ccccc3)c2)c1`, the Potency result was “inactive”. With `COc1ccccc1CNC(=O)COC(=O)CNS(=O)(=O)c1ccc(NC(C)=O)cc1`, the Potency entry is “inactive”. Turning to `CC1=C(N2CCN(c3ncccn3)CC2)CCC1=O`, the Potency result is “inactive”. The same measure, in the same setting: then `O=C(CSc1nc(-c2cccc(F)c2)[nH]c1-c1ccccc1)Nc1ccc2c(c1)OCO2`, with 10.3 µM (active); and `CC(=O)NC(=S)Nc1ccc(NC(=S)NC(=O)c2ccc([N+](=O)[O-])cc2)cc1`, with “inactive”. Consider `CCCc1nn2c(=O)cc(COC(=O)c3ccc(NC(=O)C(C)Oc4ccccc4)cc3)nc2s1` (stereo not drawn), for which the Potency result is “inactive”. Consider `CC(=O)c1ccc(NC(=O)Cn2c(=O)oc3ccccc32)cc1`, for which the Potency result was “inactive”. For the compound `COc1cc2c(cc1OC)C(Cc1cc(OC)c(OC)cc1[N+](=O)[O-])=NCC2`, the Potency was 5.17 µM (active). On the same count and under the same terms, to `Cc1ccc(C(=O)Nc2nc(N)n(-c3ccccc3)n2)cc1` belongs “inactive”; to `CCN(CC)C(=O)[C@H]1CC(CC(=O)NCc2ccco2)C(=O)N2CCc3c([nH]c4ccccc34)[C@]12C` (stereo partly drawn), “inactive”. Same read-out and setting: then `CCn1ccnc1CNC(=O)CC1C(=O)NCCN1Cc1ccc(F)cc1Cl` (stereo not drawn), with “inactive”; and `CSCCNC(=O)c1ccc2nc(Cc3ccccc3F)oc2c1`, with “inactive”. Same read-out and setting: then `Cc1oc2cc(Br)c(O)c(Br)c2c1C(=O)c1ccccc1`, with “inactive”; and `COc1cc(OC)c(NS(=O)(=O)c2cn(C)cn2)cc1Cl`, with “inactive”; and `CN(CCc1ccccc1)c1ccc([N+](=O)[O-])cn1`, with “inactive”. On to `CCc1noc(C)c1C(=O)N1CCN(S(=O)(=O)c2cccc(C(F)(F)F)c2)CC1`, for which the Potency entry was “inactive”. Regarding `CCCCc1nc2cc(C(=O)NCCc3cnn(C)c3)ccc2o1`, the Potency result was “inactive”. In the case of `COCCN(C(=O)CC1CCCCC1)c1c(N)n(CC(C)C)c(=O)[nH]c1=O`, the Potency result was “inactive”. The same measure, in the same setting: to `Cc1ccc(-c2nc3ccccn3c2Nc2c(C)cccc2C)o1` belongs 16.4 µM (active).

With `O=C(NN1C(=O)C2C3C=CC(C4CC34)C2C1=O)c1ccc(Cl)cc1` (stereo not drawn), the Potency result is “inactive”. The same measure, in the same setting: to `COc1cccc(CN(C)CC(=O)NCc2ccccc2Cl)c1OC` belongs “inactive”; to `O=C(COC(=O)c1ccco1)Nc1ccc(Cl)cn1`, “inactive”.

On to `Cn1c(SCC(=O)NC2CCCCC2)nnc1-c1cc2ccccc2o1`, for which the Potency entry is “inactive”. The same measure, in the same setting: to `CC(OC(=O)CNC(=O)c1ccco1)C(=O)Nc1ccc(Cl)cn1` (stereo not drawn) belongs “inactive”; to `CCOc1ccc(C2CC(=O)c3c([nH]c(C(=O)OCc4ccccc4)c3C)C2)cc1` (stereo not drawn), 13 µM (active); to `Cc1nnc(N/N=C/c2ccccn2)[nH]c1=O`, 4.61 µM (active). Still for that read-out and setting: to `N#Cc1ccccc1NC(=O)c1cccc(COc2ccc(Cl)cc2Cl)c1` belongs “inactive”; to `Cc1ccc(C(=O)Nc2ccc3c(c2)OCCO3)cc1S(=O)(=O)N1CCOCC1`, “inactive”; to `O=C(C1CCCO1)N1CCN(S(=O)(=O)c2ccc(Br)cc2)CC1` (stereo not drawn), “inactive”.

For the compound `Cc1cc(-c2csc(N)n2)c(C)n1Cc1ccccc1`, the Potency result was “inactive”. On to `COc1ccccc1C1CN(Cc2ccccc2O)Cc2ccccc2O1` (stereo not drawn), for which the activity change, negative = growth inhibition is -2.83% [at 9.04 µM].
